Reference: PubChem BioAssay
Where “and” joins values, the source holds several entries; their conditions need not be identical. Equal values may be shown once. Calls of active or inactive are those of the source.

Legend:
[1] = A549 cell viability effects, profiling panel, calcein-AM fluorescence, 48 h, basal (AID 1162); details: higher = more signal
[2] = adipocyte viability effects, profiling panel, cell-based, 3T3-L1 adipocytes, calcein-AM fluorescence, 48 h, basal (AID 1163); details: 3T3-L1 adipocytes viability, higher = more signal
[3] = HepG2 cell viability effects, profiling panel, calcein-AM fluorescence, 48 h, basal (AID 1164); details: higher = more signal
[4] = MM1S cell viability effects, profiling panel, calcein-AM fluorescence, 48 h, basal (AID 1165); details: higher = more signal;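 note: viability of MM1S multiple myeloma cells under basal unstimulated conditions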
[5] = basal RPMI8226 viability, no added stimulus, profiling panel, cell-based, calcein-AM fluorescence, 48 h, PK04 Diversity Set (AID 1166); details: RPMI8226 myeloma viability, higher = more signal;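 note: cells grown under basal conditions without added stimulus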
[6] = basal HepG2 mitochondrial membrane potential changes, profiling panel, cell-based, JC-1 fluorescence, 24 h, 100 nL compound (AID 1167); details: higher = more signal
[7] = basal 3T3-L1 adipocyte mitochondrial potential changes, profiling panel, cell-based, JC-1 fluorescence, 3T3-L1 adipocytes, 24 h, 100 nL compound (AID 1168); details: JC-1 mitochondrial fluorescence, higher = more signal, called active from +8 up or from −8 down
[8] = basal RPMI8226 mitochondrial membrane potential changes, profiling panel, cell-based, JC-1 fluorescence, 24 h, 100 nL compound (AID 1169); details: RPMI8226 myeloma, JC-1 mitochondrial potential fluorescence, higher = more signal
[9] = basal MM1S mitochondrial membrane potential changes, profiling panel, cell-based, JC-1 fluorescence, 24 h, 100 nL compound (AID 1170); details: higher = more signal
[10] = A549 lung cancer cell viability effects, profiling panel, resazurin fluorescence, 24 h, PK04 Diversity Set (AID 1171); details: higher = more signal, called active from +8 up or from −8 down
Note: test concentration not given here.

| Structure (SMILES) | z-score [1] | z-score [2] | z-score [3] | z-score [4] | z-score [5] | z-score [6] | z-score [7] | z-score [8] | z-score [9] | z-score [10] |
| --- | --- | --- | --- | --- | --- | --- | --- | --- | --- | --- |
| C=CCN(C(=O)C1N(CCCCCCO)C(=O)C2C(C(=O)O)C3C=CC21O3)C(C)(C)C (stereo not given) | 0.698 and -0.443 | -0.356 and -0.171 | 0.159 and 0.187 | 0.576 and 0.13 | -0.566 and -0.866 | -0.872 and -0.997 | -0.373 (inactive) and 0.302 (inactive) | 0.186 and 0.699 | 1.29 and 0.193 | -0.0791 (inactive) and -0.385 (inactive) |
| C=CCN(CCCCC)C(=O)C(c1cccs1)N(C(=O)/C=C\C(=O)O)c1c(Cl)cccc1CO (stereo not given) | 0.307 and -0.656 | 0.131 and -0.101 | -1.11 and -0.202 | 1.34 and 2.08 | 0.114 and -0.235 | -0.0476 and -0.222 | -0.706 (inactive) and 0.13 (inactive) | 0.1 and 0.992 | 0.0829 and -0.125 | -0.559 (inactive) and 0.0449 (inactive) |
| CO[C@@H]1COC(=O)CC=C[C@H](C)[C@@H](NS(=O)(=O)c2ccc(C)cc2)COC(=O)CC=C[C@@H]1C | 0.725 and -1.15 | -0.779 and -0.0305 | 0.515 and -1.42 | 0.317 and 0.286 | -0.0273 and 0.0878 | 0.651 and -0.353 | -0.162 (inactive) and -1.02 (inactive) | -0.235 and 0.237 | 0.654 and -0.385 | -0.512 (inactive) and 1.4 (inactive) |
| Cc1ccc(S(=O)(=O)N[C@@H]2COC(=O)CC=C[C@@H](C)[C@@H]3C=C[C@H](O)[C@@H](COC(=O)CC=C[C@H]2C)O3)cc1 | 0.616 and -0.418 | -0.347 and -0.476 | 0.664 and -1.95 | 0.0847 and -1.25 | 0.0913 and -0.776 | -0.0139 and 0.344 | -0.0698 (inactive) and 0.134 (inactive) | -0.858 and 1.11 | 1.32 and -1.69 | 0.0086 (inactive) and 0.658 (inactive) |
| CC(CO)N1C(=O)[C@@H]2C3C(=O)OCCC=C[C@H]3OC23C=CCN(Cc2ccccc2)C(=O)[C@@H]13 (stereo not given in full) | 0.606 and 0.0694 | 0.888 and 0.458 | 0.237 and 0.113 | 0.34 and 0.311 | -0.306 and -0.454 | 0.567 and 0.15 | 0.932 (inactive) and 0.902 (inactive) | -0.914 and 0.0338 | 0.789 and 0.282 | 0.305 (inactive) and 0.147 (inactive) |
| COC(=O)C1=C(C)N(Cc2ccccc2)C2=C(C(=O)c3ccccc3)[C@H](c3ccccc3)[C@@](O)(C(=O)OC)C(=O)N2[C@@H]1c1ccccc1 | 0.369 and 0.44 | -0.154 and -0.936 | 0.217 and 1.26 | -0.317 and 0.332 | -1.15 and 0.0491 | 1.33 and 2.03 | -0.393 (inactive) and -1.16 (inactive) | -0.639 and -0.349 | 0.573 and -0.514 | 1.39 (inactive) and -0.344 (inactive) |
| C=CCN(C(=O)C(c1cccs1)N(CCOCCO)C(=O)/C=C\C(=O)O)c1ccc(OC)cc1 (stereo not given) | 0.995 and 1.98 | 0.372 and -0.509 | 1.23 and 0.751 | 1.3 and 1.57 | 0.566 and 0.95 | 0.506 and 1.39 | -2.4 (inactive) and 1.53 (inactive) | -0.0898 and 0.302 | -1.19 and 0.702 | 0.18 (inactive) and 0.294 (inactive) |
| O=c1n(-c2ccccc2)c(=O)n2n1CC[C@@H]1C(=NOC[C@@H](O)COCc3ccco3)[C@H]3O[C@H]3[C@@H](O)[C@@H]12 | -1.18 and 0.202 | 0.581 and -0.304 | -0.0728 and -0.713 | 0.256 and -0.207 | -0.246 and -0.624 | -0.16 and -1.1 | 0.127 (inactive) and -1.22 (inactive) | -0.135 and 0.0289 | 0.181 and -0.00804 | -1.03 (inactive) and -0.872 (inactive) |
| CCN1C(=O)[C@H]2[C@H]3[C@H](O)[C@H](O)CC(=NOC)[C@@H]3CC[C@H]2C1=O | 0.357 | -0.344 | -0.0225 | -0.106 | 0.887 | 0.459 | 1.7 (inactive) | 0.0805 | -0.218 | -0.562 (inactive) |
| COC(=O)[C@H](C)NC(=O)CCC1CC(OC(=O)NCCc2ccc(F)cc2)CC2(CCCC(COC(=O)NCCCN3CCCC3=O)O2)O1 (stereo not given in full) | -0.48 | 1.06 | -1.32 | -0.901 | -1.78 | -0.197 | 0.0783 (inactive) | -0.405 | 0.0394 | 0.209 (inactive) |
| CO[C@H]1COC(=O)[C@H](C)NC(=O)CC=C[C@@H](C)[C@H](OC)COC(=O)CC=C[C@@H]1C | 1.51 | 0.459 | 0.235 | 0.0144 | 0.417 | 0.573 | 0.156 (inactive) | 0.56 | 1.04 | 0.74 (inactive) |
| C=C[C@@H](OC)[C@H](O)c1ccc(OC)c(O)c1 | -0.72 and 0.387 | 1.21 and 1.57 | -1.02 and 0.209 | -1.16 and 0.905 | -1.3 and 0.14 | -0.782 and 0.179 | -1.44 (inactive) and 0.912 (inactive) | -0.205 and -0.346 | -0.297 and 1 | -0.693 (inactive) and 0.835 (inactive) |
| C=C[C@H](OC)[C@@H](O)c1ccc(OCCO)cc1 | -0.057 and 1.18 | -0.367 and 0.0113 | -0.485 and 0.98 | -0.457 and 1.61 | -0.179 and 0.542 | -0.899 and 1.11 | -0.433 (inactive) and -0.178 (inactive) | -0.0855 and -0.21 | 0.412 and 1.06 | -0.555 (inactive) and -0.0644 (inactive) |
| CC(CO)N1C(=O)[C@@H]2C3C(=O)OCCC=C[C@H]3OC23C=CCN(C(C)(C)C)C(=O)[C@@H]13 (stereo not given in full) | -0.418 and -0.461 | -0.142 and -0.791 | -1.27 and -0.487 | -0.388 and 0.885 | -0.0799 and 0.143 | -0.985 and -1.27 | -0.105 (inactive) and -0.534 (inactive) | 0.914 and -0.0183 | 0.157 and -0.365 | -0.731 (inactive) and -0.299 (inactive) |
| CCCNC(=O)OC[C@H]1O[C@H](CCON=C(C)CCN2CCc3nc(-c4ccccc4)c(-c4ccccc4)cc3C2)C=C[C@@H]1Oc1ccc(OC)cc1 | 1.18 | 0.723 | 0.27 | -0.893 | -0.794 | 4.79 | -1.65 (inactive) | 0.179 | 0.483 | 0.444 (inactive) |
| C=CCN(C(=O)C(c1cccs1)N(C(=O)/C=C\C(=O)O)c1ccc(CCO)cc1)c1ccc(OC)cc1 (stereo not given) | -0.256 and 1.54 | 0.015 and -0.199 | 1.35 and 0.76 | 1 and -0.0823 | 1.2 and -0.0106 | 0.417 and 0.583 | 0.249 (inactive) and 1.26 (inactive) | 0.201 and 0.0752 | -1.07 and 1.18 | 0.307 (inactive) and 0.0568 (inactive) |
| C[C@@H]1CC[C@H]2C(=O)N3[C@@H](CC[C@@H](C)[C@@H]3c3ccc(-c4ccco4)cc3)C(=O)N2[C@H]1c1ccc(-c2ccco2)cc1 | -0.521 and 0.709 | 0.489 and 0.992 | -0.676 and -0.195 | -0.372 and -2.15 | -0.537 and -1.3 | -1.41 and -2.19 | -0.996 (inactive) and -0.779 (inactive) | 0.299 and -0.414 | 0.863 and 0.498 | -0.244 (inactive) and 1.43 (inactive) |
| C=CCN(CCCCC)C(=O)C1N(C(C)(C)CO)C(=O)C2C(C(=O)O)C3C=CC21O3 (stereo not given) | -0.777 and -0.44 | -0.472 and -0.0106 | 0.174 and -0.209 | 0.369 and -0.0102 | -0.187 and -0.148 | -0.66 and -1.15 | 0.044 (inactive) and -0.845 (inactive) | 0.776 and 0.876 | 0.861 and 0.681 | 0.0106 (inactive) and -0.0941 (inactive) |
| C=CCN(CCCC)C(=O)C1N(C(C)(C)CO)C(=O)C2C(C(=O)O)C3C=CC21O3 (stereo not given) | -0.77 and -0.624 | 0.75 and 0.349 | 0.0674 and -0.857 | 1.09 and -0.12 | -0.539 and 0.144 | -0.553 and -0.548 | -0.134 (inactive) and 0.142 (inactive) | 0.354 and 0.826 | -0.283 and -0.384 | 0.289 (inactive) and -0.11 (inactive) |
| CC(C)=NOC[C@@H](O)COCc1ccco1 | 0.991 | -0.611 | 0.828 | 0.191 | 0.313 | -0.0938 | 0.121 (inactive) | 0.602 | -0.391 | -0.736 (inactive) |
| C=CCN(CCCCC)C(=O)C1N(CCCCCCO)C(=O)C2C(C(=O)O)C3C=CC21O3 (stereo not given) | -0.681 and -0.373 | -0.573 and -0.412 | 0.122 and 0.657 | 1.6 and 0.379 | 0.0447 and -0.164 | -0.649 and -0.526 | -0.2 (inactive) and 0.409 (inactive) | 0.15 and 0.0486 | 0.702 and -0.254 | -0.66 (inactive) and -0.379 (inactive) |
| CCOC(=O)CCN1C(=O)[C@H]2[C@H]3[C@H](O)[C@H](O)CC(=NNC(=O)OCC)[C@@H]3CC[C@H]2C1=O | 0.241 | -0.0796 | 0.076 | -0.847 | -0.314 | -0.566 | -0.541 (inactive) | 0.209 | -0.479 | -0.453 (inactive) |
| CC(C)[Si]1(C(C)C)OCc2cc(C3CC3)nc(CCc3ccccc3)c21 | -0.351 and -0.69 | 0.193 and -0.871 | 0.498 and 0.203 | -2.57 and -2.81 | -0.48 and -3.77 | -1.5 and -2.69 | -0.186 (inactive) and -0.575 (inactive) | -0.14 and -0.902 | 0.245 and -0.582 | 1.12 (inactive) and 1.39 (inactive) |
| CCOC(=O)[C@@H]1CC2O[C@]23C[C@@H]1C(=O)N1CCC[C@@H]1[C@H]3O[Si](C)(C)C(C)(C)C (stereo not given in full) | -0.889 and -0.825 | 0.838 and 0.26 | -0.526 and -0.885 | 0.0049 and -3.22 | -0.55 and -0.467 | -0.904 and -1.08 | -0.744 (inactive) and -0.631 (inactive) | -0.387 and -0.407 | 0.781 and -1.86 | -0.438 (inactive) and -0.287 (inactive) |
| C[C@@H]1CN2[C@@H](CC[C@@H](C)[C@@H]2c2ccc(Br)cc2)C(=O)O1 | -0.133 and 0.551 | 0.706 and 0.0322 | -0.163 and 0.959 | 0.248 and 0.391 | -0.0928 and 0.767 | 0.446 and 0.56 | -0.0606 (inactive) and 0.229 (inactive) | 0.05 and 0.203 | 1.26 and -0.901 | 0.131 (inactive) and -1.45 (inactive) |
| CC(C)=NOCc1ccc(-c2cn([C@@H]3COC[C@H]3O)nn2)cc1 | 0.0524 | 0.371 | 0.239 | -0.812 | 0.176 | -0.32 | -0.0926 (inactive) | 0.169 | 1.43 | -0.207 (inactive) |
